Measurements: PubChem BioAssay (NCI)
The panel holds about 83,000 compounds, 20% with a hit somewhere; the sample as a whole holds those more often.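 Percent growth is the endpoint: 0 to 100 indicates growth inhibition (40 means 60% inhibition), 0 means no net growth, and negative values indicate cell death.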 Values without a mark were called inactive. Calls of active or inactive are those of the source. Rule for the calls: active = growth percent below 10; inactive = the rest.

Assays:
Test in all cases: NCI-60 one-dose screen, 48 h (100 = growth as untreated, 0 = no growth, -100 = all killed)
HCT-15 colon = conditions: 10 µM
HT29 colon = conditions: 10 µM
SNB-75 CNS = conditions: 10 µM
SNB-19 CNS = conditions: 10 µM
U251 CNS = conditions: 10 µM
PC-3 prostate = conditions: 10 µM
SK-MEL-5 melanoma = conditions: 10 µM
UACC-62 melanoma = conditions: 10 µM unless noted
LOX IMVI melanoma = conditions: 10 µM
SK-MEL-28 melanoma = conditions: 10 µM
SK-MEL-2 melanoma = conditions: 10 µM
EKVX NSCLC = conditions: 10 µM
SN12C renal = conditions: 10 µM
TK-10 renal = conditions: 10 µM unless noted
ACHN renal = conditions: 10 µM
CAKI-1 renal = conditions: 10 µM
A498 renal = conditions: 10 µM
CCRF-CEM leukemia = conditions: 10 µM
MOLT-4 leukemia = conditions: 10 µM
UO-31 renal = conditions: 10 µM

| Structure (SMILES) | growth (HCT-15 colon) | growth (HT29 colon) | growth (SNB-75 CNS) [%] | growth (SNB-19 CNS) [%] | growth (U251 CNS) [%] | growth (PC-3 prostate) [%] | growth (SK-MEL-5 melanoma) | growth (UACC-62 melanoma) [%] | growth (LOX IMVI melanoma) | growth (SK-MEL-28 melanoma) [%] | growth (SK-MEL-2 melanoma) [%] | growth (EKVX NSCLC) [%] | growth (SN12C renal) [%] | growth (TK-10 renal) [%] | growth (ACHN renal) [%] | growth (CAKI-1 renal) [%] | growth (A498 renal) | growth (CCRF-CEM leukemia) | growth (MOLT-4 leukemia) | growth (UO-31 renal) [%] |
| --- | --- | --- | --- | --- | --- | --- | --- | --- | --- | --- | --- | --- | --- | --- | --- | --- | --- | --- | --- | --- |
| C=CCNc1ccccc1 | 106% | 98.4% | 82.7 | 91.5 | 106 | 85.2 | 102% | 89.9 | 93.7% | 99.9 | 95.5 | 108 | 94.1 | 95.7 | 101 | 114 | 119% | 93.6% | 95.4% | – |
| c1cc2cccc3c4cccc5cccc(c(c1)c23)c54 | 99.9% | 110% | 88.5 | 99.5 | 120 | 93.5 | 102% | 93.2 | 97.7% | 107 | 98.7 | 104 | 98.6 | 102 | 102 | – | 116% | 103% | 105% | – |
| c1cc[n+](C2c3ccccc3C([n+]3ccccc3)c3ccccc32)cc1 (centres undefined) | 103% | 73.4% | 17.9 | 26.7 | 21.5 | 58.4 | 27.6% | 67.3 | 76.1% | 61.6 | 92.8 | 48.3 | 26.7 | 52 | 91.8 | 87.3 | 94.9% | -42.3% (active) | 86.5% | – |
| Cc1ccc(C(=O)c2ccccc2)c(C)c1 | 105% | 101% | 84.4 | 111 | 110 | 98.3 | 107% | 102 | 93.7% | 109 | 108 | 105 | 99.2 | 109 | 103 | 121 | 104% | – | 116% | – |
| CC(=Nc1ccccc1)C1=C(O)C(Cc2cccc(F)c2)NC1=O (centres undefined) | 8.21% (active) | -12.1% (active) | 78.3 | 36.2 | 10.8 | 19.2 | 1.57% (active) | 32.9 | 5.05% (active) | 63.5 | 13.1 | – | 29.7 | 44.4 | 26.4 | 37.2 | 0.117% (active) | 6.2% (active) | -12.4% (active) | 35.9 |
| N#CSc1cc(S(N)(=O)=O)ccc1N | 108% | 101% | 85.5 | 102 | 101 | 109 | 101% | 104 | 99.9% | 102 | 104 | 115 | 101 | 106 | 112 | 124 | 118% | – | 84.5% | – |
| CCOC(=O)c1coc(C(=O)OCC)c1C(=O)OCC | 105% | 124% | 92.3 | 112 | 102 | 122 | 108% | 112 | 108% | 117 | 126 | 100 | 112 | 118 | – | 102 | 92.2% | 112% | 98.6% | – |
| S=c1sc2ccccc2n1CN1CCCCC1 | 102% | 101% | 77.6 | 104 | 104 | 77.2 | 104% | 104 | 84.5% | 106 | 94 | 104 | 109 | 93.7 | 98.7 | 88.2 | 96.5% | 102% | 112% | – |
| CCCC(=O)c1cc(C)ccc1OC | 100% | 107% | 94.9 | 114 | 115 | 91.3 | 104% | 95.5 | 109% | 105 | 103 | 117 | 94.5 | 104 | – | 104 | 119% | 96.5% | – | – |
| Cc1ccc(O)c(C(=O)c2ccccc2)c1 | 104% | 104% | 96.6 | 92.2 | 105 | 101 | 105% | 96.6 | 99.3% | 110 | 107 | 103 | 100 | 111 | 104 | 104 | 78.7% | 55.8% | 112% | – |
| COC(=O)c1ccccc1N(C)C | 103% | 94.8% | 93.3 | 98.8 | 112 | 100 | 101% | 105 | 94.5% | 103 | 99.4 | – | 103 | 94.8 | 113 | 96.2 | 79.6% | 95.5% | 90.1% | 87.5 |
| O=P(O)(O)OCC(O)CO (centres undefined) | 104% | 101% | 84 | 104 | 94 | 96.7 | 102% | 108 | 97.9% | 98.2 | 117 | – | 98.5 | 110 | 101 | 104 | 108% | 100% | 103% | 98.7 |
| C=C[Si](OC(C)=O)(OC(C)=O)OC(C)=O | 103% | 101% | 95.5 | 109 | 100 | 91.6 | 104% | 116 | 98.4% | 104 | 109 | – | 110 | 105 | 97.3 | 96.4 | 94.2% | 88% | 98.3% | 79.3 |
| CCCCCCCCOC(=O)c1ccccn1 | 97.3% | 96.2% | 84.4 | 105 | 110 | 97.4 | 104% | 99.4 | 91.7% | 107 | 103 | 107 | 96.4 | 102 | 103 | 111 | 104% | – | 116% | – |
| CCCCCCCCCCC(C)Br (centres undefined) | 104% | 109% | 97 | 103 | 103 | 101 | 102% | 104 | 94.3% | 112 | 104 | – | 103 | 107 | 102 | 98.6 | 108% | 95.3% | 95.3% | 91.9 |
| Cc1nc2ccccc2c(C(=O)O)c1O | 107% | 103% | 98.3 | 93.1 | 103 | 104 | 102% | 93.2 | 96.4% | 122 | – | 103 | 98.3 | 113 | – | – | 117% | 121% | 132% | 91.2 |
| Cc1cc(O)ccc1O | 108% | 114% | 114 | 112 | 107 | 97.7 | 88.6% | 80.8 | 92.5% | 108 | – | 94.6 | 95.3 | 123 | 105 | – | 103% | 19.1% | 65% | 94.4 |
| O=C(/C(=N/O)c1ccccc1)c1ccccc1 | 96.8% | 117% | 85.4 | 100 | 94.6 | 94.9 | 97.4% | 88.3 | 105% | 105 | 121 | – | 94.6 | 108 | 106 | 100 | 91.5% | 97.9% | 123% | – |
| O=C(O)CCCc1ccccc1 | 101% | 109% | 99.9 | 105 | 95.3 | 99.3 | 108% | 108 | 102% | 111 | – | 116 | 101 | 98.9 | 108 | – | 121% | 102% | 98.4% | 94.9 |
